In PubChem BioAssay (Tox21):
Inconclusive results are not listed. Entries that show only a call come without a potency. A number with no mark means an inactive call. The source made the active and inactive calls. The call rests on the fitted dose curve.

target: Muscarinic acetylcholine receptor M1 (Homo sapiens) (UniProt P11229); assay: Cholinergic receptor muscarinic 1 (CHRM1) small molecule antagonists, cell-based qHTS assay (AID 1963588); conditions: CHRM1-CHO antagonist mode, calcium flux fluorescence; series mostly up to 61.5 µM; activity, negative = inhibition: at the top concentration; further: nearly all actives have a fitted effect of over 40% in size
Sequence (P11229 whole entry, looked up): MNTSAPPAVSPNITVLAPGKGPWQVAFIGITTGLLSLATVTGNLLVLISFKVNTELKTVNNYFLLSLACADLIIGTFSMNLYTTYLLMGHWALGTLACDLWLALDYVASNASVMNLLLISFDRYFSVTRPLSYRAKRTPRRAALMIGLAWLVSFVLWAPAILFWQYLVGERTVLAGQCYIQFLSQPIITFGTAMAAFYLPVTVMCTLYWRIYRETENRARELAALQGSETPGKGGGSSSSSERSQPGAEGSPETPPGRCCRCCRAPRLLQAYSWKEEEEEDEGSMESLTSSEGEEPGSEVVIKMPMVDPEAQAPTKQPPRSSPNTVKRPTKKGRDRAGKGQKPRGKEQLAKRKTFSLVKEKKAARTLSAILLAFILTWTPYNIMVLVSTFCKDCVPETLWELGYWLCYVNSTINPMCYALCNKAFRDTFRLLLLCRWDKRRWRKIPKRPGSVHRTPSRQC
Text: National Center for Advancing Translational Sciences [NCATS]
Division of Preclinical Innovation [DPI]
U.S. Environmental Protection Agency [EPA]
National Institutes of Environmental Health Sciences [NIEHS]
National Toxicology Program [NTP]
U.S. Food and Drug Administration [FDA]
The CHRM1 is a muscarinic receptor. This receptor plays a crucial role in learning and memory processes and has long been identified as a promising therapeutic target for the improvement of cognitive decline in Alzheimer's disease (AD). The CHRM1-CHO cell line stably expressing human muscarinic acetylcholine receptor M1 (CHRM1) can be used for screening agonists and antagonists of interactions between CHRM1 and its ligands. The CHRM1-CHO Calcium Flux Assay is a homogeneous fluorescence-based assay for detecting the intracellular calcium level using FDSS kinetic plate reader system.
Tox21 Assay Protocol Summary:
CHRM1-CHO cells were dispensed at 1000 cells/3uL/well in 1536-well black-clear bottom plates using a Multidrop Dispenser. After the assay plates were incubated at a 37 C/5% CO2 incubator for 18 h, 3 uL of Dye Loading Buffer was transferred to the assay plate by a Flying Reagent Dispenser. The assay plates were incubated at 37 C for 1h. For antagonist mode, 23 nL of compounds dissolved in DMSO, positive controls or DMSO only was transferred to the assay plate by a pin tool. After 5 min incubation at room temperature, 1.5 uL of acetylcholine at 50nM was added to each well. The fluorescence intensity in the plates was measured using FDSS 7000EX kinetic plate reader for 3 min at 1 sec intervals. Each test compound was measured at 15 concentrations in three independent runs.

Row | SMILES | Potency | activity, negative = inhibition [%]
1 | Nc1ccc(Cl)cc1Cl | inactive | –
2 | Cc1ccc(Cl)cc1 | inactive | –
3 | O=S1(=O)CC=CC1 | – | 51.5
4 | Cc1ncc[nH]1 | inactive | –
5 | CC(=O)C(=O)O | inactive | –
6 | Cc1ccc([N+](=O)[O-])cc1N | inactive | –
7 | CC1(C)NC(=O)NC1=O | inactive | –
8 | CC1=CC[C@H]2C[C@@H]1C2(C)C | inactive | –
9 | CC(C)=CCl | inactive | –
10 | CCCCCC(N)=O | inactive | –
11 | COc1ccc(Nc2ccccc2)c(C)c1 | – | -1.8
12 | CC(C)OC(=O)COc1ccc(Cl)cc1Cl | – | -28
13 | CC(=O)Nc1ccc(C(=O)CCl)cc1 | inactive | –
14 | CCCCCCCCCCCCCC(=O)O | inactive | –
15 | C/C=C/c1ccc(OC)cc1 | inactive | –
16 | NS(=O)(=O)c1cc2c(cc1Cl)NC=NS2(=O)=O | inactive | –
17 | OC(CCl)CCl | inactive | –
18 | C[Si](C)(C)O[Si](C)(C)C | inactive | –
19 | Nc1cccc(C(F)(F)F)c1 | inactive | –
20 | Nc1ccc(C(=O)O)cc1 | inactive | –

Row | SMILES | Potency | activity, negative = inhibition [%]
21 | COC(=O)c1ccc(C=O)cc1 | inactive | –
22 | CC1(C)CC(N)CC(C)(CN)C1 (stereo not given) | inactive | –
23 | COc1cc([C@H]2Oc3cc([C@H]4Oc5cc(O)cc(O)c5C(=O)[C@@H]4O)ccc3O[C@@H]2CO)ccc1O | inactive | –
24 | Cc1ccc([N+](=O)[O-])cc1S(=O)(=O)O | inactive | –
25 | O=C(O)c1cc(C(=O)O)cc(S(=O)(=O)O)c1 | inactive | –
26 | O=C(O)Cn1c(=O)n(Cc2ccc(Br)cc2F)c(=O)c2ccc(Cl)cc21 | inactive | –
27 | Brc1ccc(Oc2ccc(Br)cc2)cc1 | inactive | –
28 | Nc1ccc2c(O)cc(S(=O)(=O)O)cc2c1 | – | -28
29 | O=S(=O)(O)c1ccc(O)cc1 | inactive | –
30 | O=C1C(N(CO)C(=O)NCO)N(CO)C(=O)N1CO (stereo not given) | inactive | –
31 | NCCOCCO | inactive | –
32 | COc1cc(C=O)ccc1O | inactive | –
33 | C[Si]1(C)O[Si](C)(C)O[Si](C)(C)O[Si](C)(C)O1 | inactive | –
34 | CC1(C)C(=O)N(Cl)C(=O)N1Cl | inactive | –
35 | CC(=O)OCC(=O)[C@@]12N=C(C)O[C@@H]1C[C@H]1[C@@H]3CCC4=CC(=O)C=C[C@]4(C)[C@H]3[C@@H](O)C[C@@]12C | inactive | –
36 | CC(C)CC(=O)CC(C)CC(C)C (stereo not given) | inactive | –
37 | CN(C)CCOCCN(C)C | inactive | –
38 | C=C(C)C(=O)OCCOC(=O)C(=C)C | inactive | –
39 | COC(=O)/C=C\C(=O)OC | inactive | –
40 | Cc1ccc(C)c(S(=O)(=O)O)c1 | inactive | –
